“And” between values parts separate entries of the source, which are not always exact repeats. Identical values can stand only once. Compounds without any hit were thinned out: in the full panel of roughly 83,000, 20% have a hit.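 Values shown are percent growth following 48 h exposure of cells in 96-well plates to a single concentration of compound; below 10 was considered active.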 The source made the active and inactive calls.

Holding throughout (test): NCI-60 one-dose screen, 48 h (100 = growth as untreated, 0 = no growth, -100 = all killed)
In one experiment the test system is EKVX NSCLC. As to conditions: 10 µM unless noted.
The subject of another experiment is SN12C renal.
The test system of the next experiment is ACHN renal. As to conditions: 10 µM unless noted.
For a further experiment, the system named is CAKI-1 renal. Particulars: 10 µM unless noted.
For the next experiment, the system named is A498 renal. As to conditions: 10 µM unless noted.
A further experiment has as its system CCRF-CEM leukemia. Particulars: 10 µM unless noted.
In the next experiment the test system is SR leukemia. Particulars: 10 µM unless noted.
The test system of a further experiment is RPMI-8226 leukemia. Particulars: 10 µM unless noted.
The next experiment deals with OVCAR-4 ovarian. As to conditions: 10 µM unless noted.
In a further experiment the test system is SK-OV-3 ovarian. Particulars: 10 µM unless noted.
The next experiment concerns IGROV1 ovarian. As to conditions: 10 µM unless noted.
For the next experiment, the system named is OVCAR-3 ovarian. Particulars: 10 µM unless noted.
In another experiment the test system is HS 578T breast. As to conditions: 10 µM unless noted.
The next experiment relates to NCI/ADR-RES ovarian. As to conditions: 10 µM unless noted.
A further experiment has as its system UO-31 renal. Particulars: 10 µM unless noted.
The subject of the next experiment is TK-10 renal.
A further experiment deals with OVCAR-8 ovarian. As to conditions: 10 µM unless noted.
A further experiment relates to OVCAR-5 ovarian. Particulars: 10 µM unless noted.
A further experiment relates to MOLT-4 leukemia. As to conditions: 10 µM unless noted.

Regarding `CCCCCC(CCCCC)C(=O)O`, the growth with EKVX NSCLC was 116% (inactive); in the experiment on SN12C renal (10 µM unless noted), 98.8% (inactive); in the experiment with ACHN renal, 109% (inactive); in the experiment with CAKI-1 renal, 119% (inactive); with A498 renal, 103% (inactive); with CCRF-CEM leukemia, 83.8% (inactive). The growth is 99.7% (inactive) with SR leukemia; 97.3% (inactive) in the experiment with RPMI-8226 leukemia; 106% (inactive) with OVCAR-4 ovarian; 98.4% (inactive) in the experiment with SK-OV-3 ovarian; 96.3% (inactive) in the experiment on IGROV1 ovarian; 118% (inactive) in the experiment on OVCAR-3 ovarian. For the same compound, the values for the growth with HS 578T breast and in the experiment on NCI/ADR-RES ovarian were 104% (inactive) and 117% (inactive), respectively.

Turning to `COc1cc(/C=C/C(C)=O)ccc1O`, the growth was 91.8% (inactive) and 112% (inactive) in the experiment with EKVX NSCLC; 98.1% (inactive) and 104% (inactive) in the experiment on SN12C renal (10 µM unless noted); 66% (inactive) and 88.4% (inactive) with UO-31 renal; 97.7% (inactive) and 142% (inactive) in the experiment on TK-10 renal (10 µM unless noted); 95.9% (inactive) and 95% (inactive) in the experiment with ACHN renal; 93.4% (inactive) and 115% (inactive) with CAKI-1 renal. The growth with A498 renal was 79.1% (inactive) and 116% (inactive); in the experiment on CCRF-CEM leukemia, 28.4% (inactive) and 78.1% (inactive); in the experiment on SR leukemia it was 93.2% (inactive) and 89.3% (inactive); in the experiment on RPMI-8226 leukemia it was 116% (inactive); with OVCAR-8 ovarian it was 104% (inactive) and 105% (inactive); in the experiment with OVCAR-5 ovarian, 92.3% (inactive) and 102% (inactive). Besides, the growth in the experiment on OVCAR-4 ovarian is 108% (inactive) and 103% (inactive); in the experiment with SK-OV-3 ovarian, 94% (inactive) and 112% (inactive); with IGROV1 ovarian it was 101% (inactive) and 119% (inactive); in the experiment on OVCAR-3 ovarian, 100% (inactive) and 106% (inactive); in the experiment with HS 578T breast, 113% (inactive); with NCI/ADR-RES ovarian it was 107% (inactive) and 100% (inactive).

Turning to `Cc1ccc(N=C=C(c2ccccc2)c2ccccc2)cc1`, the growth with SN12C renal (10 µM unless noted) was 79.2% (inactive); with TK-10 renal (10 µM unless noted) it was 112% (inactive); with ACHN renal it was 102% (inactive); in the experiment with CAKI-1 renal, 81.6% (inactive); in the experiment on A498 renal, 126% (inactive); in the experiment on CCRF-CEM leukemia, 1.63% (active). Moreover, the growth was 22.9% (inactive) with SR leukemia; 70% (inactive) in the experiment on OVCAR-8 ovarian; 113% (inactive) with OVCAR-5 ovarian; 103% (inactive) with OVCAR-4 ovarian; 112% (inactive) with SK-OV-3 ovarian; 57.2% (inactive) in the experiment with IGROV1 ovarian. The growth is 118% (inactive) in the experiment on OVCAR-3 ovarian, 91.1% (inactive) in the experiment with HS 578T breast and 81.2% (inactive) with NCI/ADR-RES ovarian.

Turning to `CC1=CC(O)C2CC1C2(C)C` (stereo not given), the growth with EKVX NSCLC is 97.7% (inactive) and 104% (inactive); in the experiment with SN12C renal (10 µM unless noted) it was 102% (inactive) and 108% (inactive); in the experiment on UO-31 renal it was 93.8% (inactive) and 73.6% (inactive); with ACHN renal it was 103% (inactive) and 118% (inactive); in the experiment with CAKI-1 renal, 94.4% (inactive) and 85.8% (inactive); with A498 renal it was 91% (inactive) and 92.7% (inactive). Besides, the growth in the experiment on CCRF-CEM leukemia was 106% (inactive) and 105% (inactive); in the experiment with MOLT-4 leukemia it was 91.9% (inactive) and 93.3% (inactive); in the experiment with SR leukemia it was 101% (inactive) and 97.3% (inactive); in the experiment with RPMI-8226 leukemia, 111% (inactive) and 107% (inactive); with OVCAR-8 ovarian, 105% (inactive) and 104% (inactive); with OVCAR-5 ovarian, 104% (inactive) and 110% (inactive). For the same compound, the growth with OVCAR-4 ovarian is 99.7% (inactive) and 108% (inactive); in the experiment with SK-OV-3 ovarian, 94.3% (inactive) and 104% (inactive); with IGROV1 ovarian it was 101% (inactive) and 99.3% (inactive); with OVCAR-3 ovarian it was 110% (inactive) and 113% (inactive); with NCI/ADR-RES ovarian, 108% (inactive) and 109% (inactive).

For the compound `COc1ccc2nc3cc(Cl)ccc3c(NCCNc3c4ccc(Cl)cc4nc4ccc(OC)cc34)c2c1`, the growth is -83.5% (active) in the experiment on EKVX NSCLC; -89.6% (active) with SN12C renal (10 µM unless noted); -94.7% (active) in the experiment with ACHN renal; -79.8% (active) in the experiment with CAKI-1 renal; 22.2% (inactive) with A498 renal; -10.9% (active) in the experiment with CCRF-CEM leukemia. Also, the growth in the experiment with MOLT-4 leukemia is -76% (active); with SR leukemia it was -29.8% (active); with OVCAR-8 ovarian, -65.4% (active); in the experiment with OVCAR-4 ovarian, -43.6% (active); in the experiment on SK-OV-3 ovarian, -95.6% (active); in the experiment with IGROV1 ovarian, -78.9% (active). Also, the growth with OVCAR-3 ovarian is -92.5% (active); in the experiment on HS 578T breast, -34.9% (active); with NCI/ADR-RES ovarian, -53.5% (active).

Regarding `S=C(N/N=C/c1ccccn1)Nc1ccccn1`, the growth in the experiment with EKVX NSCLC is 41.4% (inactive); in the experiment with SN12C renal (10 µM unless noted) it was 33.7% (inactive); in the experiment on UO-31 renal it was 13% (inactive); with TK-10 renal (10 µM unless noted) it was 31.4% (inactive); in the experiment on ACHN renal, 15.9% (inactive); with CAKI-1 renal, 13.2% (inactive). For the same compound, the growth was -14.8% (active) in the experiment on CCRF-CEM leukemia; -27.6% (active) in the experiment on MOLT-4 leukemia; -29% (active) in the experiment with SR leukemia; -2.91% (active) with RPMI-8226 leukemia; 14.2% (inactive) with OVCAR-8 ovarian; 49.2% (inactive) in the experiment with OVCAR-5 ovarian. The growth was 36.4% (inactive) in the experiment with SK-OV-3 ovarian, 27% (inactive) in the experiment on IGROV1 ovarian, -0.151% (active) with OVCAR-3 ovarian and 7.98% (active) in the experiment on NCI/ADR-RES ovarian.

`O=C(O)c1ccc2c3c(ncnc13)-c1ccccc1C2=O`: the growth in the experiment on EKVX NSCLC was 103% (inactive); in the experiment on SN12C renal (10 µM unless noted) it was 48.7% (inactive); in the experiment with UO-31 renal, 62.7% (inactive); in the experiment on TK-10 renal (10 µM unless noted) it was 120% (inactive); in the experiment with ACHN renal it was 73.8% (inactive); in the experiment with CAKI-1 renal, 111% (inactive). The growth in the experiment on A498 renal is -2.38% (active); in the experiment on CCRF-CEM leukemia, 77.9% (inactive); with MOLT-4 leukemia it was 96.3% (inactive); in the experiment with SR leukemia, 98.4% (inactive); in the experiment on RPMI-8226 leukemia, 87.1% (inactive); in the experiment with OVCAR-4 ovarian, 91.7% (inactive). Besides, the growth with SK-OV-3 ovarian was 98% (inactive); in the experiment on IGROV1 ovarian it was 83.4% (inactive); in the experiment with OVCAR-3 ovarian, 83.4% (inactive); in the experiment with NCI/ADR-RES ovarian, 76.9% (inactive).

For `O=C(/C=C\c1cc(Br)ccc1O)/C=C/c1cc(Br)ccc1O`, the growth is -55.4% (active) in the experiment with SN12C renal (10 µM unless noted); -20% (active) in the experiment on TK-10 renal (10 µM unless noted); -59.8% (active) in the experiment with ACHN renal; -2.63% (active) in the experiment with CAKI-1 renal; -70.1% (active) in the experiment with A498 renal; 0.164% (active) in the experiment with MOLT-4 leukemia. The growth with SR leukemia is 1.17% (active); with RPMI-8226 leukemia, 0.234% (active); with OVCAR-8 ovarian, 3.86% (active); with OVCAR-5 ovarian, -22.2% (active); in the experiment with OVCAR-4 ovarian it was 15.2% (inactive); in the experiment with SK-OV-3 ovarian, 18.9% (inactive). Further, the growth is -16.9% (active) with IGROV1 ovarian, -81.5% (active) in the experiment with OVCAR-3 ovarian, 37.8% (inactive) in the experiment on HS 578T breast and 7.59% (active) in the experiment with NCI/ADR-RES ovarian.

Consider `COc1cc(NS(C)(=O)=O)ccc1Nc1c2ccccc2nc2ccccc12`, for which the growth is 17.7% (inactive) in the experiment on SN12C renal (2.5 µM); 10.6% (inactive) [middle of 4 runs] with SN12C renal (10 µM); 66.1% (inactive) in the experiment with TK-10 renal (2.5 µM); -95.2% (active) and -100% (active) in the experiment with TK-10 renal (250 µM); 2.39% [2.5 µM] (active) in the experiment on ACHN renal; 16.3% [2.5 µM] (inactive) in the experiment on CAKI-1 renal. The growth in the experiment on A498 renal was -7.27% [2.5 µM] (active); in the experiment on CCRF-CEM leukemia, 3.36% [2.5 µM] (active); in the experiment on MOLT-4 leukemia it was 1.03% [2.5 µM] (active); in the experiment on SR leukemia it was 19.4% [2.5 µM] (inactive); in the experiment with RPMI-8226 leukemia it was 11.3% [2.5 µM] (inactive); in the experiment on OVCAR-8 ovarian, 28.8% (inactive) and 23.2% (inactive) and 27.8% (inactive). The growth with OVCAR-5 ovarian was 46.8% [2.5 µM] (inactive); in the experiment with OVCAR-4 ovarian it was 87.8% [2.5 µM] (inactive); in the experiment on SK-OV-3 ovarian, 32.5% [2.5 µM] (inactive); in the experiment on IGROV1 ovarian, 48.6% [2.5 µM] (inactive); with OVCAR-3 ovarian, 58.7% [2.5 µM] (inactive); with NCI/ADR-RES ovarian it was 70.2% [2.5 µM] (inactive).

The values are drawn from PubChem BioAssay (NCI).
